# Screens from PubChem BioAssay.
# Mcl-1 Bim block: human Bim-Mcl-1 interaction inhibition. Q07820. Bead-based flow cytometry, Bim peptide-Mcl-1 binding. inhibition, % at 10 µM. 0.1% of 190,000 active; in the data active = inhibition above about 40%
# Target sequence (Q07820 whole entry, looked up): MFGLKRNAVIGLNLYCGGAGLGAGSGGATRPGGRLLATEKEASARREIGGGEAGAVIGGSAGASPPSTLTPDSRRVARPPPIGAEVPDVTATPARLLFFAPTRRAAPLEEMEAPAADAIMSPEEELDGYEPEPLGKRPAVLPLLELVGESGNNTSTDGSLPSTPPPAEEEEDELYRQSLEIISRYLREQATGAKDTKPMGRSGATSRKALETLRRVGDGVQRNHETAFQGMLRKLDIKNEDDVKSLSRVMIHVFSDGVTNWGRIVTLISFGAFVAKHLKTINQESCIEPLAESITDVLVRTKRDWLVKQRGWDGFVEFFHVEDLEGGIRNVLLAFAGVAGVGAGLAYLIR
# Mcl1-Bid inh: Mcl-1/Bid interaction inhibition; Q07820; TR-FRET Mcl-1/Bid-Dy647 peptide binding, 1536-well; inhibition, % at 21.7 µM; 0.97% of 220,000 active; AID 1021;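 active = compounds that cut the binding signal by more than half at the single screening dose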;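 also: His-tagged Mcl-1 with europium anti-His antibody binding Bid BH3 peptide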
# MCL1-BIM inh: disrupts human MCL1 binding to BIM-BH3 peptide. GST-MCL1 / FITC-Bim-BH3 fluorescence polarization. inhibition, % at 10.9 µM. 0.68% of 320,000 active;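 active = inhibition above the mean inhibition of all tested compounds plus 3 SD, set per campaign, cut at about 40% in these data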;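 also: higher means more loss of mP so more displacement of Bim peptide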
# 14-3-3 Bad PPI: disrupts binding of bovine 14-3-3 zeta to phospho-Bad peptide; P63103; TR-FRET 14-3-3zeta/Dy647-pBad peptide displacement, 1 h; inhibition, % at 21.7 µM; 0.71% of 220,000 active; AID 781;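 active = inhibition above about 70%, limit read from the data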
# Target sequence (P63103 whole entry, looked up): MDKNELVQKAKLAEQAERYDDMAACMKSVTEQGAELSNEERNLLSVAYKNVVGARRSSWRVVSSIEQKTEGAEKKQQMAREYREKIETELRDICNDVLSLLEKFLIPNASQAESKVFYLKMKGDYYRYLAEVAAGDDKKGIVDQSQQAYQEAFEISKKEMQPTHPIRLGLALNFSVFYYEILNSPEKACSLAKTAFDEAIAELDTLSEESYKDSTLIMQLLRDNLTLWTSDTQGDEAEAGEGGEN
# Mcl1 Noxa PPI: Mcl-1/Noxa interaction inhibition; TR-FRET Mcl-1/Noxa peptide binding, 2 h; 1.5% of 220,000 active; inhibition, % at 21.7 µM; AID 1022;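 active = compounds that cut the protein-peptide binding signal by more than 50% relative to plate controls in a single-dose test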;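 also: His-tagged Mcl-1 with rhodamine Noxa BH3 peptide and terbium anti-His antibody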
# Numbers stand for hits; i = inactive; nt = no result shown; [ ] = another dose, or the depositor's remark. An excerpt weighted towards active compounds, which were near 2.5% of everything screened.
SMILES,Mcl-1 Bim block,Mcl1-Bid inh,MCL1-BIM inh,14-3-3 Bad PPI,Mcl1 Noxa PPI
Cc1cccc(N2CCN(C(=S)Nc3ccc4nc(N5CCN(C)CC5)cc(C)c4c3)CC2)c1C,i,85.5,nt,i,i
CC1CC(C)CN(c2ncnc3c2cnn3Cc2ccc(Cl)cc2)C1 (configuration not stated),i,i,i,i,64
CCOC(=O)C1CCCCN1Cc1cc(OC)ccc1OC (configuration not stated),i,i,i,91,i
CN(C)c1ccc(NS(=O)(=O)c2cccc(Cl)c2)cc1,i,i,i,i,84
Cc1ccccc1OCC(=O)NCCC1=CCCCC1,i,i,i,82,i
O=[N+]([O-])c1ccccc1N/N=C/c1cccc(O)c1O,nt,i,i,i,54
CNc1c(N)n(Cc2ccccc2)c(=O)[nH]c1=O,i,i,43,i,i
COc1cccc(N/C=C/C(=O)c2ccc(Br)cc2)c1,nt,nt,i,nt,nt
O=C(NCc1cn(-c2ccccc2)nc1-c1ccccc1)c1cc([N+](=O)[O-])cc([N+](=O)[O-])c1,i,i,i,95.6,i
Clc1ccc(OCCCn2cncn2)cc1Cl,i,56,i,86,i
CCCn1nnc(NC(=O)c2ccc(OC)cc2)n1,i,i,i,i,i
CN(C)Cc1cc(C(C)(C)C)cc(C(C)(C)C)c1O,nt,i,i,i,i
COC(CNC(=O)c1ccc2nc(-c3cccs3)c(-c3cccs3)nc2c1)OC,i,94,i,i,i
CC(C)CN(CCNC(=O)c1cn(C)c2ccc(S(=O)(=O)N3CCCC3)cc2c1=O)CC(C)C,nt,nt,i,nt,nt
COc1ccc(S(=O)(=O)N(C)c2ccc(C(=O)N3CCCC3)cc2)cc1OC,nt,nt,i,nt,nt
C=CCn1c(SCC(=O)c2ccc(O)c(O)c2)nnc1-c1cccc(Cl)c1,nt,nt,i,nt,nt
CC(=O)c1sc2nc(CSc3nncn3C)[nH]c(=O)c2c1C,i,54.0,i,i,i
Cc1cc(NC(=O)CSc2ccc3nnc(-c4cccc(F)c4)n3n2)no1,i,i,i,i,i
COc1ccccc1NC(=O)C(=O)NCC1COc2ccccc2O1 (configuration not stated),i,i,i,i,i
COc1ccc(-c2cc3ccccc3n2CC(O)CN2CCCCC2)cc1 (configuration not stated),nt,i,i,i,i
C=CCC1(O)CC(c2ccco2)NC(c2ccco2)C1CCC (configuration not stated),i,i,i,79.4,i
Clc1ccccc1-c1nc2ccccc2[nH]1,nt,77,i,i,i
COc1cc(NS(=O)(=O)c2ccc(NC(=S)NC(=O)c3ccco3)cc2)nc(OC)n1,nt,i,i,i,i
O=C(O)C1CCCCC1C(=O)NCCCN1CCCC1=O (configuration not stated),nt,nt,i,nt,nt
C=CCOc1ccc(Br)cc1/C=C1/SC(=Nc2ccc(C(=O)O)cc2)NC1=O,i,i,nt,i,55.1
SMILES,Mcl-1 Bim block,Mcl1-Bid inh,MCL1-BIM inh,14-3-3 Bad PPI,Mcl1 Noxa PPI
O=CN1CCN(C(=O)Cc2ccc([N+](=O)[O-])cc2)CC1,i,i,i,i,i
Cc1ccc(S(=O)(=O)Nc2ccc(N(C)C)cc2)cc1,i,i,i,i,73
O=c1c2ccccc2nc2c3ccccc3cnn12,i,i,i,80,i
Cn1c(=O)c(C(=O)COC(=O)c2cc(-c3ccco3)nc3ccccc23)c(N)n(Cc2ccccc2)c1=O,i,i,i,i,96
Cc1cc2c(c(=O)o1)C(c1ccc([N+](=O)[O-])o1)C(C#N)=C(N)O2 (configuration not stated),nt,i,47,i,i
CCOc1ccc(N2Nc3n[nH]c(N)c3N2)cc1,i,i,i,i,i
Cc1ccc(NC(=O)CN(c2ccc(C)cc2)S(=O)(=O)c2cccc3nonc23)cc1,i,i,i,i,i
CC(=O)Nc1ccc(C(=O)Nc2cccc(-c3cnc4ccccc4n3)c2)cc1,i,i,nt,81,76
COc1ccc(OC)c(CN2CCC(C(=O)N3CCOCC3)CC2)c1,i,53,i,i,i
CS(=O)(=O)Nc1cccc(C2=NN(S(C)(=O)=O)C(c3ccc4c(c3)OCO4)C2)c1 (configuration not stated),i,i,i,i,i
COc1ccc(C(=O)Nc2cccc(C)c2)cc1,i,i,i,i,i
CC(OC(=O)c1ccc2c(=O)n3c(nc2c1)CCCCC3)C(=O)Nc1ccc(Cl)cn1 (configuration not stated),i,i,i,i,i
CCCCn1c(=O)[nH]c(=O)c2c1nc(-c1ccc(-c3ccccc3Br)o1)n2CC,i,i,i,i,55
CCc1nc(NCc2ccco2)c2oc3ccccc3c2n1,i,i,i,81,i
Cc1ccsc1C(=O)OCC(=O)N1CCOCC1,i,67,i,i,i
Cc1c(NC(=O)CN2CC(C)OC(C)C2)c(=O)n(-c2ccccc2)n1C (configuration not stated),i,i,i,86,i
CCOC(=O)C1=C(O)/C(=C/c2ccc(OCC(=O)O)c(OC)c2)SC1=Nc1ccc(OCC)cc1,i,i,i,i,i
N=C1/C(=C\c2ccc(-c3ccc(C(=O)O)cc3)o2)C(=O)N=C2SC=C(c3ccccc3)N12,nt,95.8,nt,80.3,116.9
Cc1cc(N2CCN(C)CC2)nc2ccc(NC(=S)N3CCCCC3)cc12,i,i,nt,i,i
Cc1nn(C)c(C(=O)N/N=C/c2ccccc2)c1[N+](=O)[O-],i,i,i,i,i
Cn1ccnc1SCC(=O)n1c2c(c3ccccc31)CCCC2,i,i,i,i,i
CCN(C(=O)c1cccs1)c1nnc(-c2ccncc2)s1,i,i,i,i,i
Fc1ccc(Cn2nnnc2C(c2ccc(Cl)cc2)N2CCSCC2)cc1 (configuration not stated),43,i,i,i,i
O=C1c2ccccc2S(=O)(=O)c2cc(N3CCOCC3)ccc21,nt,nt,i,nt,nt
O=C(COc1cccc2cccnc12)N/N=C/c1ccccc1O,nt,i,i,i,i
SMILES,Mcl-1 Bim block,Mcl1-Bid inh,MCL1-BIM inh,14-3-3 Bad PPI,Mcl1 Noxa PPI
CCN1CCN(CCCNC(=O)c2ccc(/C=C3/Sc4ccccc4N(Cc4ccccc4F)C3=O)cc2)CC1,i,i,i,80.8,i
COc1ccc(C(=S)N2CCN(c3ccccc3Cl)CC2)cc1OC,nt,i,i,i,i
COc1cc(/C=N/Nc2nc(C)nc3c2cnn3-c2ccccc2)ccc1O,i,i,nt,i,74
O=S(=O)(NCC1CCCO1)c1ccc2oc3ccc(S(=O)(=O)NCC4CCCO4)cc3c2c1 (configuration not stated),i,i,i,i,i
Cc1cccc(Cn2c(C)nc3c(N)c(C)c(C)cc32)c1,i,91,i,i,i
COc1ccc2oc(C(=O)OCC(=O)N3CCN(S(=O)(=O)c4ccccc4)CC3)c(C)c2c1,nt,nt,i,nt,nt
Cc1ccc2c(c1)N(CCCC(=O)NCCC1=CCCCC1)C(=O)CO2,i,i,i,i,i
